Screening data from PubChem BioAssay.
Compounds with a hit are over-represented: about 2.6% of the library has one in this group of screens.
Peg3 promoter: Peg3 promoter-driven luciferase inhibitors, primary screen, cell-based, HeLa, luciferase luminescence. HeLa PEG-Prom luciferase reporter, overnight. inhibition, % at 20 µM. actives 1.7% (n = 360,000);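 active = inhibition of at least 50% at 20 µM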
KKLEB cytotox: cytotoxicity in KKLEB CF airway cells, primary screen, cytotoxicity control for CF NF-kB inhibitor project, cell-based, uHTS, fluorescence assay plates. AID 602141, 2011. actives 0.36% (n = 360,000). activity change (cytotoxicity), % at 5 µM. KKLEB CF airway cells viability, ATPlite luminescence, overnight; hits give low values; cells stimulated with P. aeruginosa culture filtrate;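 active = corrected activity change at or below -50% at 5 µM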
Shn3 3UTR inh: reduction of Shn3 3'UTR firefly luciferase signal, primary screen, Schnurri-3 inhibitor project, cell-based, Clone20 osteoblasts, set 2 | AID 588674, 2011 | Clone20 osteoblast Shn3 3'UTR firefly luciferase, 24 h | inhibition, % at 12.5 µM | actives 0.52% (n = 360,000);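 active = mean inhibition of at least 75% with every replicate also reaching 75%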
HIF-2a inh: HIF-2a reporter inhibitors, primary screen, luminescence, 786-0 RCC cells. 786-0 RCC cells HIF-2a reporter, luciferase luminescence, overnight. inhibition, % at 18.8 µM. actives 0.72% (n = 360,000);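 active = inhibition of the luminescence signal of 40% or more relative to plate controls, in a single-dose primary screen at 18.75 µM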
CF NFkB block: inhibitors of PAF-induced NF-kB signaling, primary screen, cell-based, GFP fluorescence, uHTS. KKLEB NF-kB-GFP reporter, GFP fluorescence overnight. inhibition, % at 5 µM. actives 0.86% (n = 360,000). AID 588850, 2011;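 active = at least 50% inhibition at 5 µM, scaled per plate between neutral and stimulator controls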;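 note: PAF is a Pseudomonas aeruginosa culture filtrate used as stimulus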
Each line names hits and unclear results; the compound was inactive in the other large screens.

CCOC(=O)c1c(C)[nH]c(C(=O)CN(C)CC(=O)Nc2ccccc2C(F)(F)F)c1C	none
O=C(O)c1oc2ccccc2c1CSCc1ccccc1	none
CC1=NNC(=O)/C1=C\c1cn(-c2ccccc2)nc1-c1ccc(Cl)cc1	Peg3 promoter 79, HIF-2a inh 87
O=C(N=Nc1c(O)[nH]c2ccc(Br)cc12)c1cc(-c2cccs2)nc2ccccc12	Peg3 promoter 60
COc1cc(NC(C)CCCN)c2ncccc2c1Oc1ccccc1 (stereo not drawn)	none
O=C(CCCOc1ccc(Cl)cc1Cl)N/N=C/c1ccccc1O	Peg3 promoter 52
CC(C)C(=O)N1CCN(c2ccc(NC(=O)COc3ccccc3[N+](=O)[O-])cc2)CC1	Peg3 promoter 91
CCOC(=O)Cc1c(C)nc2c(C#N)c[nH]n2c1=O	none
CCOC(=O)c1nccnc1C(=O)Nc1ccc(C(F)(F)F)cc1	none
Brc1ccc(-c2nc(N/N=C/c3cccnc3)c3ccccc3n2)cc1	KKLEB cytotox -70
COc1ccc(-c2nn(-c3ccccc3)cc2/C=N/N=C(N)N)cc1OC	Peg3 promoter 104.0
O=C(C[C@@H]1C/C=C/CC[C@H](Cc2ccc(F)cc2)C(=O)OC[C@@H](Cc2ccccc2)NC1=O)N[C@H](CO)Cc1ccccc1	Peg3 promoter 82, KKLEB cytotox -91, CF NFkB block 62
Cc1ccc(-c2cnc(-c3ccncc3)o2)cc1	none
CCCN1C(=O)S/C(=C/c2ccc(N3CCOCC3)o2)C1=O	none
O=C(c1ccc(CSc2nc3ccncc3[nH]2)cc1)N1CCN(c2cccc(Cl)c2)CC1	Shn3 3UTR inh 88
Cc1ccc(NC(=O)Cn2c(O)c(N=NC(N)=S)c3ccccc32)cc1	HIF-2a inh 47
CCn1c2ccccc2c2cc(NC(=O)COC(=O)c3ccc(O)cc3)ccc21	none
CN(C)c1ccc(C(=O)c2ccc(N(C)C)c3ccccc23)cc1	CF NFkB block 55
Cn1c2ccccc2c(=O)c2cc(C#CC3(O)CCCCC3)ccc21	KKLEB cytotox -72
COc1ccc(C)cc1Nc1nc(N)c2cc(OC)c(OC)cc2n1	Peg3 promoter 84.2
COc1ccc(/C=C/C(=O)Nc2ccc(OC)nc2)cc1	none
CCN1C(=O)CC(c2ccccc2)N(C2CCCC2)c2nc(Nc3ccc(C(=O)NC4CCN(C)CC4)cc3OC)ncc21 (stereo not drawn)	Peg3 promoter 94
OC(CNc1ccnc2cc(Cl)ccc12)CNC1CCCCC1 (stereo not drawn)	Peg3 promoter 99.6
O=C(NNC(=S)Nc1cccc(C(F)(F)F)c1)c1ccccc1Cl	none
CCCNC(=O)c1cc2c(c(-c3cccc(-c4ccc(F)cc4)c3)n1)[C@@H](CCO)N(S(=O)C(C)(C)C)C2 (stereo partly drawn)	none
Cc1ccc(C(=O)NCC(=O)NCC(c2cccs2)N(C)C)cc1C (stereo not drawn)	none
O=C(NCc1ccccc1)c1sc(=S)n2c1[nH]c(=O)c1ccccc12	CF NFkB block 51.3
Cc1ccc(/C=N/Nc2ccc3ccccc3n2)o1	none
O=C(NCCc1c[nH]c2ccccc12)C(=O)c1c[nH]c2ccccc12	none
COc1cccc(-c2sc3ccc(OC)cc3c2-c2ccc(OCCN3CCCC3)cc2)c1	Peg3 promoter 97
CCN1CCN(C(=O)c2cc(COc3ccc(C(C)=O)cc3OC)on2)CC1	none
